In PubChem BioAssay:
Values without a mark were called inactive. The rule behind the calls is not given here.

What follows are compounds tested against Pantothenate synthetase (Mycobacterium tuberculosis (strain ATCC 25618 / H37Rv)) (UniProt P9WIL5) (assay: Recombinant Mtb pantothenate synthetase (PanC) inhibitors, coupled enzyme, confirmatory (AID 375;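 note: 0% = full reaction with vehicle and 100% = no enzyme background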)). Details: coupled enzyme assay; at 10 µM, stronger effect = higher value.
Chain of Pantothenate synthetase (Mycobacterium tuberculosis (strain ATCC 25618 / H37Rv)) (P9WIL5 whole entry, looked up): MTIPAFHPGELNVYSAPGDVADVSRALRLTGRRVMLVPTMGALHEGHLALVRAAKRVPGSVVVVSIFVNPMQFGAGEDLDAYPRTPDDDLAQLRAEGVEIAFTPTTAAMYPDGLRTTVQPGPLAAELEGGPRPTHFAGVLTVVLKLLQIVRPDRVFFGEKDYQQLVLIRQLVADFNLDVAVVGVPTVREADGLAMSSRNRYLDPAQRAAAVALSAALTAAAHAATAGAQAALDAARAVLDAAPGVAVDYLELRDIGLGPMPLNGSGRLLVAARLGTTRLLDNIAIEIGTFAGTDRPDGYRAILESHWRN

SMILES | inhibition [%]
COc1ccc(OC)c(C2=NOC(C(=O)Nc3cccnc3)C2)c1 (stereo not given) | 0
Cc1ccc(C)c(CSc2nnc(CCN)o2)c1 | 0
O=C1CCNc2cc3ccccc3cc21 | 3
O=C(CSc1nc2ccccc2[nH]1)N1CCCCC1 | 0
N#Cc1cn(CC(=O)N2CCCC2)c2ccccc12 | 0
CCOc1ccccc1C1NC(=O)NC(C)=C1C(=O)OC1CCCC1C (stereo not given) | 2
CCOc1cc(NC(=O)c2ccco2)c(OCC)cc1NC(=O)CCc1ccc(OC)cc1 | 3
O=C(NCCc1ccccc1)C1CCCN(S(=O)(=O)c2cccs2)C1 (stereo not given) | 9
COc1ccccc1N(CC(=O)Nc1cccnc1)S(C)(=O)=O | 5
COc1ccc(Br)cc1S(=O)(=O)N1CCOCC1 | 0
O=C(Cn1c(=O)[nH]c2ccsc2c1=O)N1CCN(c2ccc(F)cc2)CC1 | 0
O=C(Nc1ccc(N2CCCC2=O)cc1)c1cccc(F)c1 | 4
CCN(CC(=O)NCc1cccs1)C(=O)c1cc(S(=O)(=O)N2CCOCC2)ccc1C | 0
CCN(CC)c1ccc(NC(=O)c2nc3nc(C)cc(C(F)F)n3n2)cc1 | 0
CCCOC(=O)CSc1nc(N)c(C#N)c(CC)c1C#N | 8
O=C(C1COc2ccccc2O1)N1CCCC1 (stereo not given) | 0
COc1ccc(N2CCN(CCNC(=O)CCS(=O)(=O)c3cccc4nsnc34)CC2)cc1 | 0
COc1ccccc1NC(=O)N(Cc1ccccc1)c1ccccn1 | 6
C/C(N)=C(/C#N)C(=O)COC(=O)c1cc(C)n(-c2ccc(F)cc2)c1C | 2
COc1ccc(-c2nnc3sc(C(C)N4C(=O)c5ccccc5C4=O)nn23)cc1 (stereo not given) | 0

SMILES | inhibition [%]
Cc1nc(C)c2c(c1C(F)(F)F)-c1ccccc1C2(F)F | 0
COCc1cc(C)nc(Nc2ccc(C)cc2C)c1C#N | 0
CCN1CCN(c2c(Cl)cccc2NC(=O)c2ccco2)CC1 | 9
Cc1ccccc1-c1nc(CN2CCC(C(=O)N3CCC(C(N)=O)CC3)CC2)c(C)o1 | 0
Cc1cc(Cl)cc2c1NC(=O)[C@]21[C@@H]2C(=O)N(Cc3ccccc3)C(=O)[C@@H]2[C@@H]2CCCN21 | 6
O=C(COC(=O)CCOc1ccccc1)Nc1ccc(Cl)cn1 | 0
COc1ccccc1-n1c(C)nnc1SCC(N)=O | 0
CCn1cc(C(=O)N2CCN(C(=O)c3ccco3)CC2)c2cc(OC)c(OC)cc2c1=O | 0
CC1CCN(CCCNC(=O)c2cn(C)c3ccc(S(=O)(=O)N4CCCC4)cc3c2=O)CC1 | 0
O=C(Nc1ncc(Br)s1)C1CCCN1S(=O)(=O)c1cccc2cccnc12 (stereo not given) | 0
CCOC(=O)C(C)(C)Sc1nc2c(cnn2-c2ccc(Cl)cc2)c(=O)[nH]1 | 0
CC(=O)NC(Cc1ccccc1)C(=O)NC1CCN(C(=O)c2cnccn2)CC1 (stereo not given) | 0
O=C(O)c1c(Cl)c(Cl)c(Cl)c(Cl)c1C(=O)N1CCOCC1 | 0
CN(C)S(=O)(=O)NC(c1ccccc1)c1ccccc1 | 4
CC(C)(C)SCCNC(=O)COc1ccc(Cl)cc1 | 0
CCCOc1cccc(C2/C(=C(/O)c3ccccc3)C(=O)C(=O)N2CCN(C)C)c1 (stereo not given) | 0
CCC1=C(C(=O)OC)C(c2cc(OC)ccc2OC)C(C#N)=C(N)O1 (stereo not given) | 8
CCOCCCNC(=O)CS(=O)(=O)Cc1nc(-c2cccc(OC)c2)oc1C | 0
O=C(Oc1ccccc1)c1cccc(COC(=O)c2cnccn2)c1 | 5
O=C(c1cn(-c2ccccc2)nc1-c1cccs1)N1CCN(c2ccccn2)CC1 | 2
